This is an account of results in PubChem BioAssay (NCI).

Compounds without any hit were thinned out: in the full panel of roughly 79,000, 15% have a hit. Unmarked numbers belong to inactive results. Calls of active or inactive are those of the source. Rule as the data show it: active = growth inhibition above about 70%; inactive = the rest.

A short description of assay [1]: NCI Yeast Anticancer Drug Screen. Data for the rad50 strain (AID 155).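 Also: 0% = growth of vehicle-only cultures of the same strain.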 Particulars: S. cerevisiae rad50 strain growth inhibition, stronger effect = higher value. In short, it runs like this:
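Vehicle-treated cultures provide the reference for the growth inhibition reported for compound-exposed, repair-deficient yeast.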

Assay [2] in a line: NCI Yeast Anticancer Drug Screen. Data for the mec2-1 strain (AID 157). Particulars: S. cerevisiae mec2-1 strain, stronger effect = higher value. In short, it runs like this:
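Mutant yeast (mec2-1) grown with compound; growth inhibition relative to vehicle control reported.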

Assay [3] in a line: NCI Yeast Anticancer Drug Screen. Data for the sgs1 mgt1 strain (AID 161).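 Also: 0% = growth of cultures given vehicle only.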 The note with it: S. cerevisiae sgs1 mgt1 strain, stronger effect = higher value. In short, it runs like this: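 This yeast growth screen uses a strain with defined DNA-repair lesions; compound-treated growth is compared with vehicle-treated growth.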
Assay [4] in a line: NCI Yeast Anticancer Drug Screen. Data for the cln2 rad14 strain (AID 165).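 Also: 0% = growth equal to vehicle treated cultures.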 The note with it: S. cerevisiae cln2 rad14 strain, stronger effect = higher value. In short, it runs like this:
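Readout is yeast growth inhibition versus vehicle-treated controls, using a strain with cln2 and rad14 alterations exposed to compound.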

Assay [5] is described as follows: NCI Yeast Anticancer Drug Screen. Data for the bub3 strain (AID 167). Particulars: S. cerevisiae bub3 mutant strain, stronger effect = higher value. In short, it runs like this:
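Mutant yeast screening strain plus compound; vehicle-treated cultures serve as the 0% inhibition reference.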

Assay [6] is described as follows: NCI Yeast Anticancer Drug Screen. Data for the mlh1 rad18 strain (AID 175). The note with it: S. cerevisiae mlh1 rad18 strain growth inhibition, stronger effect = higher value. In short, it runs like this:
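Genetically defined yeast (DNA repair-deficient) exposed to compounds; growth inhibition determined relative to vehicle.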

Setting [7] is: at 5.0 µM (retest, dose inferred, filed as 0.5).
Where [8] appears, read: at 50.0 µM (retest, dose inferred, filed as 5.0).

On to `COC(=O)C1=C(/C=C/C(C)=O)NC(C)=C(C(=O)OC(C)C)C1c1ccccc1Cl` (stereo not given), for which the growth inhibition in assay [1] (setting [7]) is 40%; in assay [1] (setting [8]) it was 95% (active); in assay [1] (at 50.0 µM), 49.3%; in assay [2] (setting [7]), 34%; in assay [2] (setting [8]) it was 97% (active); in assay [2] (at 50.0 µM), 62.5%. Besides, the growth inhibition was 37% in assay [3] (setting [7]); 96% (active) in assay [3] (setting [8]); 24.5% in assay [3] (at 50.0 µM); 65% in assay [4] (setting [7]); 95% (active) in assay [4] (setting [8]); 33.5% in assay [4] (at 50.0 µM). For the same compound, the growth inhibition in assay [5] (setting [7]) was 40%; in assay [5] (setting [8]) it was 97% (active); in assay [5] (at 50.0 µM) it was 41.2%; in assay [6] (setting [7]), 34%; in assay [6] (setting [8]), 95% (active); in assay [6] (at 50.0 µM), 51.4%.

With `CCCc1cc2c(cc1CN(C#N)Cc1cc3c(cc1CCC)OCO3)OCO2`, the growth inhibition was -4% in assay [1] (setting [7]); 54% in assay [1] (setting [8]); 95.3% (active) in assay [1] (at 50.0 µM); 2% in assay [2] (setting [7]); 84% (active) in assay [2] (setting [8]); 96.3% (active) in assay [2] (at 50.0 µM). Further, the growth inhibition in assay [3] (setting [7]) is 1%; in assay [3] (setting [8]) it was 57%; in assay [3] (at 50.0 µM), 93.2% (active); in assay [4] (setting [7]), -2%; in assay [4] (setting [8]), 60%; in assay [4] (at 50.0 µM), 95.8% (active). For the same compound, the growth inhibition in assay [5] (setting [7]) was -4%; in assay [5] (setting [8]), 87% (active); in assay [5] (at 50.0 µM) it was 97% (active); in assay [6] (setting [7]) it was -1%; in assay [6] (setting [8]), 73% (active); in assay [6] (at 50.0 µM) it was 95% (active).

Take `CCc1cc(C)cc(NC(=O)OC2CCCCC2C)c1` (stereo not given): the growth inhibition is 42% in assay [1] (setting [7]); 66% in assay [1] (setting [8]); 90.2% (active) in assay [1] (at 50.0 µM); 35% in assay [2] (setting [7]); 49% in assay [2] (setting [8]); 91% (active) in assay [2] (at 50.0 µM). The growth inhibition in assay [3] (setting [7]) is 35%; in assay [3] (setting [8]), 92% (active); in assay [3] (at 50.0 µM), 91.2% (active); in assay [4] (setting [7]), 20%; in assay [4] (setting [8]), 69%; in assay [4] (at 50.0 µM), 89.1% (active). The growth inhibition in assay [5] (setting [7]) is 37%; in assay [5] (setting [8]), 85% (active); in assay [5] (at 50.0 µM), 91.3% (active); in assay [6] (setting [7]), 38%; in assay [6] (setting [8]) it was 72% (active); in assay [6] (at 50.0 µM), 90.4% (active).

`CCCCCCCCCCCC(=O)OCCOP(=O)(OCC)OCC`: the growth inhibition in assay [1] (setting [7]) was -1%; in assay [1] (setting [8]) it was 91% (active); in assay [1] (at 50.0 µM), 87.2% (active); in assay [2] (setting [7]), 2%; in assay [2] (setting [8]), 98% (active); in assay [2] (at 50.0 µM) it was 20.9%. Besides, the growth inhibition in assay [3] (setting [7]) is 4%; in assay [3] (setting [8]), 99% (active); in assay [3] (at 50.0 µM), 96.5% (active); in assay [4] (setting [7]), -4%; in assay [4] (setting [8]), 97% (active); in assay [4] (at 50.0 µM), 74.7% (active). Moreover, the growth inhibition in assay [5] (setting [7]) is -1%; in assay [5] (setting [8]) it was 97% (active); in assay [5] (at 50.0 µM) it was -9.15%; in assay [6] (setting [7]) it was -1%; in assay [6] (setting [8]), 98% (active); in assay [6] (at 50.0 µM) it was 79.2% (active).

For the compound `Nc1ccc(-c2ccc(N)cc2S(=O)(=O)O)c(S(=O)(=O)O)c1`, the growth inhibition is 2% in assay [1] (setting [7]); 0% in assay [1] (setting [8]); -27.6% in assay [1] (at 50.0 µM); 0% in assay [2] (setting [7]); -5% in assay [2] (setting [8]); -14.2% in assay [2] (at 50.0 µM). The growth inhibition in assay [3] (setting [7]) was -1%; in assay [3] (setting [8]) it was -1%; in assay [3] (at 50.0 µM), -5.9%; in assay [4] (setting [7]), -2%; in assay [4] (setting [8]) it was -5%; in assay [4] (at 50.0 µM), 23.4%. In addition, the growth inhibition in assay [5] (setting [7]) is 2%; in assay [5] (setting [8]), 7%; in assay [5] (at 50.0 µM), 1.8%; in assay [6] (setting [7]), -7%; in assay [6] (setting [8]), -4%; in assay [6] (at 50.0 µM), -38.7%.

For `CCC(N)(CO)CO`, the growth inhibition in assay [1] (setting [7]) is 7%; in assay [1] (setting [8]) it was 67%; in assay [1] (at 50.0 µM), 3.65%; in assay [2] (setting [7]) it was 5%; in assay [2] (setting [8]), 8%; in assay [2] (at 50.0 µM), 8.3%. In addition, the growth inhibition was 2% in assay [3] (setting [7]); 11% in assay [3] (setting [8]); 9.7% in assay [3] (at 50.0 µM); 5% in assay [4] (setting [7]); 12% in assay [4] (setting [8]); 71.5% (active) in assay [4] (at 50.0 µM). Further, the growth inhibition is 3% in assay [5] (setting [7]); 14% in assay [5] (setting [8]); 44.1% in assay [5] (at 50.0 µM); 2% in assay [6] (setting [7]); 8% in assay [6] (setting [8]); -30.2% in assay [6] (at 50.0 µM).

Consider `CCCCCC(CN(C)C)C(=O)/C=C/c1ccc(Cl)cc1` (stereo not given), for which the growth inhibition was 21% in assay [1] (setting [7]); 99% (active) in assay [1] (setting [8]); 99.2% (active) in assay [1] (at 50.0 µM); -1% in assay [2] (setting [7]); 100% (active) in assay [2] (setting [8]); 99.3% (active) in assay [2] (at 50.0 µM). Further, the growth inhibition is 6% in assay [3] (setting [7]); 99% (active) in assay [3] (setting [8]); 99.3% (active) in assay [3] (at 50.0 µM); -1% in assay [4] (setting [7]); 99% (active) in assay [4] (setting [8]); 99.2% (active) in assay [4] (at 50.0 µM). Moreover, the growth inhibition was 5% in assay [5] (setting [7]); 98% (active) in assay [5] (setting [8]); 99.3% (active) in assay [5] (at 50.0 µM); 33% in assay [6] (setting [7]); 99% (active) in assay [6] (setting [8]); 99.2% (active) in assay [6] (at 50.0 µM).

For `COc1ccc2nc3cc(Cl)ccc3c(NCCCCN(C)C)c2c1`, the growth inhibition in assay [1] (setting [7]) is -2%; in assay [1] (setting [8]) it was 21%; in assay [1] (at 50.0 µM), 40.7%; in assay [2] (setting [7]), 1%; in assay [2] (setting [8]), 18%; in assay [2] (at 50.0 µM) it was 35.8%. Also, the growth inhibition in assay [3] (setting [7]) was -5%; in assay [3] (setting [8]), 30%; in assay [3] (at 50.0 µM) it was 37.5%; in assay [4] (setting [7]) it was 5%; in assay [4] (setting [8]) it was 21%; in assay [4] (at 50.0 µM) it was 89.2% (active). Besides, the growth inhibition in assay [5] (setting [7]) is -3%; in assay [5] (setting [8]), 18%; in assay [5] (at 50.0 µM), 39.6%; in assay [6] (setting [7]), 0%; in assay [6] (setting [8]), 21%; in assay [6] (at 50.0 µM), 31.5%.

In the case of `CCCCCCc1cc(C(=O)N/N=C\c2cccc([N+](=O)[O-])c2)c2ccccc2n1`, the growth inhibition in assay [1] (setting [7]) was 0%; in assay [1] (setting [8]), -7%; in assay [1] (at 50.0 µM), -40.9%; in assay [2] (setting [7]), -1%; in assay [2] (setting [8]), -2%; in assay [2] (at 50.0 µM) it was -9.2%. Also, the growth inhibition is 2% in assay [3] (setting [7]); 7% in assay [3] (setting [8]); -19.9% in assay [3] (at 50.0 µM); -5% in assay [4] (setting [7]); -17% in assay [4] (setting [8]); 41% in assay [4] (at 50.0 µM). In addition, the growth inhibition in assay [5] (setting [7]) is 0%; in assay [5] (setting [8]), 5%; in assay [5] (at 50.0 µM) it was 1.45%; in assay [6] (setting [7]) it was 0%; in assay [6] (setting [8]), -7%; in assay [6] (at 50.0 µM), -9.4%.

Take `N#CC(Cl)CS(=O)(=O)c1ccccc1` (stereo not given): the growth inhibition in assay [1] (setting [7]) was 81% (active); in assay [1] (setting [8]), 100% (active); in assay [1] (at 50.0 µM) it was 99.5% (active); in assay [2] (setting [7]), 96% (active); in assay [2] (setting [8]), 100% (active); in assay [2] (at 50.0 µM), 99.5% (active). Also, the growth inhibition in assay [3] (setting [7]) is 31%; in assay [3] (setting [8]), 99% (active); in assay [3] (at 50.0 µM), 99.5% (active); in assay [4] (setting [7]), 49%; in assay [4] (setting [8]) it was 99% (active); in assay [4] (at 50.0 µM), 99.2% (active). Also, the growth inhibition in assay [5] (setting [7]) was 95% (active); in assay [5] (setting [8]), 100% (active); in assay [5] (at 50.0 µM), 95.2% (active); in assay [6] (setting [7]), 88% (active); in assay [6] (setting [8]) it was 100% (active); in assay [6] (at 50.0 µM) it was 99.5% (active).
